Usually inhibition stands for the drop in the measured response relative to a control, in per cent.

Activity calls are given as the source filed them. The rule behind the calls is not given here.

Botulinum neurotoxin type A (Clostridium botulinum), sequence (P0DPI0 whole entry, looked up): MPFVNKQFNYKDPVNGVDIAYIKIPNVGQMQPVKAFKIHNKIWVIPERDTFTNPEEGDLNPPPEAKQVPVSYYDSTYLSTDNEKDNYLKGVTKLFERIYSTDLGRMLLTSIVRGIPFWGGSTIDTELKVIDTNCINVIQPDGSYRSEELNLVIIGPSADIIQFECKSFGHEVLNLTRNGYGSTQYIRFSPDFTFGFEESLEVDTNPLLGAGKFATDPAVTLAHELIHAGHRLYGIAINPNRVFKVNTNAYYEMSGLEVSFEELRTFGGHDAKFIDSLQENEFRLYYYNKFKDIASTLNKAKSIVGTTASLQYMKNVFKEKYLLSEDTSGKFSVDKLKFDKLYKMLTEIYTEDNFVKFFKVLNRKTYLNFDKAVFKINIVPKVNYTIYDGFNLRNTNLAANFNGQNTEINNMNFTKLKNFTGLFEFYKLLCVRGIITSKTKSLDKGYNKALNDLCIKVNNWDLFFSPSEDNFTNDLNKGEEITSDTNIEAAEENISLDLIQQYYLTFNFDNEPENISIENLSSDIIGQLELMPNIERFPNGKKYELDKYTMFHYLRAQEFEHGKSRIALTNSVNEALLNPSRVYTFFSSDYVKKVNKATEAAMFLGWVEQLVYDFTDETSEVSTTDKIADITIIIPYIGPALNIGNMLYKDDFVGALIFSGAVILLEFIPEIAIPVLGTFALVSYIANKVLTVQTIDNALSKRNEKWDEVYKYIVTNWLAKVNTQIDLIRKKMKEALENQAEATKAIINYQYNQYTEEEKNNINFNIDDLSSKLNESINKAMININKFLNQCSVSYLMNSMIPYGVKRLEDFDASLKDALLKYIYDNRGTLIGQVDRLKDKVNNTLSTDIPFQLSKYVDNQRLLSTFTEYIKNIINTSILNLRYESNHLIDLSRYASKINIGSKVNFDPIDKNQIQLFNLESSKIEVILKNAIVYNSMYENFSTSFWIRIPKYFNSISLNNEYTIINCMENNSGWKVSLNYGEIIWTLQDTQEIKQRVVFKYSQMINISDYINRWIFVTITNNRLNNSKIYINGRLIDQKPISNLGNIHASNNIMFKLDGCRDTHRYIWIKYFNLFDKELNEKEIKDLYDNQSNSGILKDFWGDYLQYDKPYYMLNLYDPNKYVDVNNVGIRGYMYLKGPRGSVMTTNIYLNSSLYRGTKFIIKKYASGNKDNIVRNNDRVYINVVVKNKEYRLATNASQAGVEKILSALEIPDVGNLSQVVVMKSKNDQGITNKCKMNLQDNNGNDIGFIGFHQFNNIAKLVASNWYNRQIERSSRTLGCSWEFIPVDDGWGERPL

In the first assay the test system is Botulinum neurotoxin type F light chain protease (Clostridium botulinum). Kind of assay: Clostridium botulinum type F light chain protease inhibitors, microsphere substrate cleavage, validation (AID 588459). Conditions: multiplex microsphere protease substrate cleavage assay, flow cytometry; at 10 µM; hits give high values.
With `CC(C)(C)N(Cc1ccccc1)C(=O)c1ccc(Br)o1`, the inhibition was -1.1% (inactive).

Consider `O=C(O)CCCCCN=C1CCc2ccccc2N1`, for which the inhibition is 1.6% (inactive).

Take `CC(C)CC(=O)Nc1ccc2oc(-c3ccncc3)nc2c1`: the inhibition was 1.4% (inactive).

As to `COc1ccc2[nH]cc(CCNC(=O)C3CCCNC3=O)c2c1` (stereo not given), the inhibition is -3.2% (inactive).

Consider `O=C(O)C1CSC(c2ccc3c(c2)OCO3)N1` (stereo not given), for which the inhibition was 3.1% (inactive).

Regarding `COCCOC(=O)C1=C(N)OC2=C(C(=O)CCC2)C1c1cccnc1` (stereo not given), the inhibition is -3.2% (inactive).

Regarding `COc1ccc2[nH]c(=O)c(CNC3CCCCC3)cc2c1`, the inhibition is -1.7% (inactive).

In the case of `Cc1oc2ccc(OC(=O)c3cccs3)cc2c1C(=O)OC(C)C`, the inhibition is -0.1% (inactive).

As to `COc1ccc(-c2cc(=O)oc3cc(OC(C)C(=O)O)ccc23)cc1` (stereo not given), the inhibition is 0.9% (inactive).

For `COc1ccc2[nH]c(CN3CCN(CC(C)C)C(CCO)C3)c(C)c2c1` (stereo not given), the inhibition was 2.4% (inactive).

Take `CC(C)(C)C(=O)NC(=S)NNC(=O)c1ccncc1`: the inhibition was 8.3% (inactive).

Consider `CC(C)c1ccc(NC(=O)CNS(=O)(=O)c2ccc(F)cc2)cc1`, for which the inhibition was 1.6% (inactive).

With `Cn1c2ccc(CC(=O)O)cc2c2cc(CC(=O)O)ccc21`, the inhibition was 2.2% (inactive).

With `O=C1OC(Nc2ccc3c(c2)OCO3)c2ccccc21` (stereo not given), the inhibition is 0.9% (inactive).

Take `O=CNC1CCCc2c1[nH]c1ccc(Cl)cc21` (stereo not given): the inhibition is -1.4% (inactive).

Turning to `CN(C)CCCN1c2ccccc2Sc2ccccc21`, the inhibition is -0.5% (inactive).

With `COc1ccccc1N1C(=O)C2CC(C)=C(C)CC2C1=O` (stereo not given), the inhibition was -2.6% (inactive).

Turning to `Cc1ccc(NC(=O)CSc2nc(O)c(Cc3ccccc3)c(=O)n2-c2ccccc2)cc1`, the inhibition was -0.8% (inactive).

For `CC(C)CCOCC(=O)Nc1cccc(C(=O)O)c1`, the inhibition was 2.9% (inactive).

On to `COc1ccc(C(=O)N2c3cc4c(cc3C(C)=CC2(C)C)OCO4)cc1`, for which the inhibition was 3.7% (inactive).

In the case of `CC[C@H]1OC(=O)[C@H](C)[C@@H](O[C@H]2C[C@@](C)(OC)[C@@H](O)[C@H](C)O2)[C@H](C)[C@@H](O[C@@H]2O[C@H](C)C[C@H](N(C)C)[C@H]2O)[C@](C)(O)C[C@@H](C)[C@@H]2N[C@@H](COCCOC)O[C@H]([C@H]2C)[C@]1(C)O`, the inhibition was 3.3% (inactive).

With `CSCCC(NC(=O)/C(=C/c1ccc2c(c1)OCO2)NC(=O)c1cccc([N+](=O)[O-])c1)C(=O)O` (stereo not given), the inhibition is -1.7% (inactive).

Consider `CCCCC[C@H](O)/C=C/[C@@H]1[C@@H](CCCCCCC(=O)O)[C@@H](O)C[C@H]1O`, for which the inhibition is -2.9% (inactive).

On to `C[C@@H]1C[C@H]2[C@@H]3C[C@H](F)C4=CC(=O)C=C[C@]4(C)[C@@]3(F)[C@@H](O)C[C@]2(C)[C@@]1(O)C(=O)COC(=O)C(C)(C)C`, for which the inhibition is -2.6% (inactive).

Regarding `COc1ccc(CNC(=O)N[C@H](C(=O)O)C(C)C)cc1OC`, the inhibition was -0.7% (inactive).

In the case of `O=C(NCCN1CCN(c2ccccc2)CC1)c1cccc(Br)c1`, the inhibition was -4.4% (inactive).

Turning to `Cn1c(=O)c(C(=O)NCCO)c(O)c2ccccc21`, the inhibition was 0.4% (inactive).

Regarding `CNc1c2c(nn1C)CCCC2`, the inhibition was 0.6% (inactive).

As to `OCCN1CCN(CCCN2c3ccccc3Sc3ccc(Cl)cc32)CC1`, the inhibition was -0.8% (inactive).

Take `O=C(/C=C/c1ccco1)N1CCN(c2ccccc2)CC1`: the inhibition is -0.6% (inactive).

With `O=c1c2ccccc2nc2n1-c1ccccc1CCC2`, the inhibition was 3.5% (inactive).

Turning to `Cn1cc(CN2CCCC(CO)(Cc3cccc(Cl)c3)C2)cn1` (stereo not given), the inhibition was 4.8% (inactive).

Consider `O=C1CC(c2ccc(F)cc2)Cc2nc(NCC3CCCO3)ncc21` (stereo not given), for which the inhibition was -1% (inactive).

Regarding `O=c1oc2c(CN3CCN(CCO)CC3)c(O)ccc2cc1-c1ccccn1`, the inhibition is -0.2% (inactive).

As for `CC(=O)OC(C)C[N+](C)(C)C` (stereo not given), the inhibition was 0.7% (inactive).

On to `O=C(O)/C=C/c1cnc[nH]1`, for which the inhibition was 1.9% (inactive).

As to `COc1ccc(CCn2c(C)nc3c(c(=O)c4ccccc4n3C)c2=O)cc1`, the inhibition is 3.4% (inactive).

With `COc1cc2cc(C)nc(Cc3cccc4ccccc34)c2cc1OC`, the inhibition is 5.3% (inactive).

As for `NS(=O)(=O)c1cc(C2(O)NC(=O)c3ccccc32)ccc1Cl` (stereo not given), the inhibition is -0.2% (inactive).

On to `O=c1c2ccccc2nc2n1CCCN2`, for which the inhibition is -4.6% (inactive).

Another assay concerns the target Botulinum neurotoxin type A (Clostridium botulinum) (UniProt P0DPI0). Description: BoNT/A light chain protease inhibitors, biochemical, multiplex microsphere flow cytometry, validation set (AID 588460). As to conditions: at 10 µM, hits give high values. On the technique in general: In flow cytometry, cells or beads pass a laser one at a time.
As to `CC(C)(C)N(Cc1ccccc1)C(=O)c1ccc(Br)o1`, the inhibition was 0.8% (inactive).

With `O=C(O)CCCCCN=C1CCc2ccccc2N1`, the inhibition is -0.4% (inactive).

Regarding `CC(C)CC(=O)Nc1ccc2oc(-c3ccncc3)nc2c1`, the inhibition is 0.3% (inactive).

Regarding `COc1ccc2[nH]cc(CCNC(=O)C3CCCNC3=O)c2c1` (stereo not given), the inhibition was -1.5% (inactive).

In the case of `O=C(O)C1CSC(c2ccc3c(c2)OCO3)N1` (stereo not given), the inhibition was 1.1% (inactive).

`COCCOC(=O)C1=C(N)OC2=C(C(=O)CCC2)C1c1cccnc1` (stereo not given): the inhibition was 0% (inactive).

Regarding `COc1ccc2[nH]c(=O)c(CNC3CCCCC3)cc2c1`, the inhibition is 0.9% (inactive).

Consider `Cc1oc2ccc(OC(=O)c3cccs3)cc2c1C(=O)OC(C)C`, for which the inhibition is -1.1% (inactive).

Take `COc1ccc(-c2cc(=O)oc3cc(OC(C)C(=O)O)ccc23)cc1` (stereo not given): the inhibition was 2% (inactive).

For `COc1ccc2[nH]c(CN3CCN(CC(C)C)C(CCO)C3)c(C)c2c1` (stereo not given), the inhibition was 1.6% (inactive).

Take `CC(C)(C)C(=O)NC(=S)NNC(=O)c1ccncc1`: the inhibition is 2.9% (inactive).

Turning to `CC(C)c1ccc(NC(=O)CNS(=O)(=O)c2ccc(F)cc2)cc1`, the inhibition is -0.9% (inactive).

For `Cn1c2ccc(CC(=O)O)cc2c2cc(CC(=O)O)ccc21`, the inhibition was -0.6% (inactive).

With `O=C1OC(Nc2ccc3c(c2)OCO3)c2ccccc21` (stereo not given), the inhibition is -1.8% (inactive).

Regarding `O=CNC1CCCc2c1[nH]c1ccc(Cl)cc21` (stereo not given), the inhibition is 0.2% (inactive).

As for `CN(C)CCCN1c2ccccc2Sc2ccccc21`, the inhibition is -0.5% (inactive).

For `COc1ccccc1N1C(=O)C2CC(C)=C(C)CC2C1=O` (stereo not given), the inhibition is -0.4% (inactive).

In the case of `Cc1ccc(NC(=O)CSc2nc(O)c(Cc3ccccc3)c(=O)n2-c2ccccc2)cc1`, the inhibition was -0.6% (inactive).

Take `CC(C)CCOCC(=O)Nc1cccc(C(=O)O)c1`: the inhibition is 0% (inactive).

As for `COc1ccc(C(=O)N2c3cc4c(cc3C(C)=CC2(C)C)OCO4)cc1`, the inhibition is 0% (inactive).

`CC[C@H]1OC(=O)[C@H](C)[C@@H](O[C@H]2C[C@@](C)(OC)[C@@H](O)[C@H](C)O2)[C@H](C)[C@@H](O[C@@H]2O[C@H](C)C[C@H](N(C)C)[C@H]2O)[C@](C)(O)C[C@@H](C)[C@@H]2N[C@@H](COCCOC)O[C@H]([C@H]2C)[C@]1(C)O`: the inhibition is 0.7% (inactive).

On to `CSCCC(NC(=O)/C(=C/c1ccc2c(c1)OCO2)NC(=O)c1cccc([N+](=O)[O-])c1)C(=O)O` (stereo not given), for which the inhibition is 0.6% (inactive).

In the case of `CCCCC[C@H](O)/C=C/[C@@H]1[C@@H](CCCCCCC(=O)O)[C@@H](O)C[C@H]1O`, the inhibition is -1.3% (inactive).

For the molecule `C[C@@H]1C[C@H]2[C@@H]3C[C@H](F)C4=CC(=O)C=C[C@]4(C)[C@@]3(F)[C@@H](O)C[C@]2(C)[C@@]1(O)C(=O)COC(=O)C(C)(C)C`, the inhibition is -2.1% (inactive).

For `COc1ccc(CNC(=O)N[C@H](C(=O)O)C(C)C)cc1OC`, the inhibition is -1.2% (inactive).

For the molecule `O=C(NCCN1CCN(c2ccccc2)CC1)c1cccc(Br)c1`, the inhibition was -2.3% (inactive).

Consider `Cn1c(=O)c(C(=O)NCCO)c(O)c2ccccc21`, for which the inhibition is -0.1% (inactive).

Regarding `CNc1c2c(nn1C)CCCC2`, the inhibition was -1.3% (inactive).

With `OCCN1CCN(CCCN2c3ccccc3Sc3ccc(Cl)cc32)CC1`, the inhibition is 0.8% (inactive).

For the molecule `O=C(/C=C/c1ccco1)N1CCN(c2ccccc2)CC1`, the inhibition is -1.8% (inactive).

Consider `O=c1c2ccccc2nc2n1-c1ccccc1CCC2`, for which the inhibition was 0.6% (inactive).

For the molecule `Cn1cc(CN2CCCC(CO)(Cc3cccc(Cl)c3)C2)cn1` (stereo not given), the inhibition is 1.3% (inactive).

As to `O=C1CC(c2ccc(F)cc2)Cc2nc(NCC3CCCO3)ncc21` (stereo not given), the inhibition was 0.1% (inactive).

As to `O=c1oc2c(CN3CCN(CCO)CC3)c(O)ccc2cc1-c1ccccn1`, the inhibition was 0.8% (inactive).

In the case of `CC(=O)OC(C)C[N+](C)(C)C` (stereo not given), the inhibition is 0.6% (inactive).

As for `O=C(O)/C=C/c1cnc[nH]1`, the inhibition is -0.2% (inactive).

With `COc1ccc(CCn2c(C)nc3c(c(=O)c4ccccc4n3C)c2=O)cc1`, the inhibition is 0.2% (inactive).

In the case of `COc1cc2cc(C)nc(Cc3cccc4ccccc34)c2cc1OC`, the inhibition was 1.3% (inactive).

For the molecule `NS(=O)(=O)c1cc(C2(O)NC(=O)c3ccccc32)ccc1Cl` (stereo not given), the inhibition was -1.6% (inactive).

As for `O=c1c2ccccc2nc2n1CCCN2`, the inhibition was -2.9% (inactive).
